23 compounds from PubChem BioAssay can be followed below.

Active and inactive are the calls of the source. Rule as the data show it: active = parasite load remaining mostly below about 12% (no sharp cut-off); inactive = mostly above about 10%. Peptide text beside a SMILES is read from it.

Assay [1] can be described thus: enhancers of glutamate uptake in motor neurons, MN-1 cell line (AID 1612).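 Also: tested at 1 µM final; 0% = mean of DMSO vehicle wells on each plate; positive means more glutamate uptake than control and negative means less.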 The following applies: MN-1 motor neuron cells, stronger effect = higher value.
Assay [2] is described as follows: reducers of polyQ inclusions in PC12 cells, cell-based, NGF-treated PC12, GFPQ80 (AID 1614).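 Also: lower means fewer inclusions and 0 means no inclusions at all.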 The following applies: PC12 NGF-treated GFP-polyQ80 inclusion reduction.
A short description of assay [3]: suppressors of polyglutamine aggregation in yeast, 75Q-TubH (AID 1616). The following applies: S. cerevisiae 75Q-TubH polyglutamine aggregation suppression; stronger effect = higher value.
Assay [4] can be described thus: liver-stage malaria parasite growth inhibition, primary screen, cell-based, HepG2, luciferase luminescence, HepG2 viability (AID 624349).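 Also: 100% = mean of DMSO negative control wells on the same plate.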 The following applies: P. berghei liver stage in HepG2, luciferase luminescence, concentration not given here; parasite load remaining: stronger effect = lower value; viability: measured here: HepG2 viability without parasites.

For the compound `CC(Oc1ccccc1)C(=O)NC1C(=O)N2C(C(=O)O)C(C)(C)S[C@H]12` (stereo not given in full), the glutamate uptake change in assay [1] turned out to be 4.57%. This compound also showed an inclusion score in assay [2] of 2. Besides, the aggregation suppression score in assay [3] was determined as 1.04.

Broadly, the viability is a read-out of living cells in per cent, often relative to untreated cells. As for `CC(=O)[C@H]1CCC2C3CC=C4C[C@@H](O)CC[C@]4(C)C3CC[C@@]21C` (stereo not given in full), the glutamate uptake change in assay [1] was -1.9%. The compound further showed an inclusion score in assay [2] of 2. The same compound gave an aggregation suppression score in assay [3] of 0.0851. Moreover, in assay [4], the parasite load remaining is 85.1% (inactive) and the viability is 69.9%.

For the compound `COC(=O)C(C)C[N+](C)(C)C` (stereo not given), the glutamate uptake change in assay [1] is 0.97%. Further, in assay [2], the inclusion score was found to be 2. This compound also had an aggregation suppression score in assay [3] of 1.5.

Consider `CC(N)C(O)c1cccc(O)c1` (stereo not given), for which the glutamate uptake change in assay [1] was -5.75%. The same compound came in with an inclusion score in assay [2] of 2. The compound further came in with an aggregation suppression score in assay [3] of 1.46. For the same compound, in assay [4], the parasite load remaining was 141% (inactive) and the viability is 88.5%.

With `CC(C)CC1NC(=O)CNC1=O` (stereo not given), in assay [1], the glutamate uptake change is -1.97%. The compound further gave an inclusion score in assay [2] of 2. The compound also showed an aggregation suppression score in assay [3] of 0.832.

As for `COC(=O)/C(=C1\OC(=O)C(c2ccccc2)C1=O)c1ccccc1` (stereo not given), in assay [1], the glutamate uptake change worked out at 6.01%. This compound also showed an inclusion score in assay [2] of 2. In assay [3], this compound showed an aggregation suppression score of 0.0212.

In the case of `NC[C@@H]1O[C@H](OC2[C@@H](O)[C@H](O[C@@H]3[C@H](N)[C@@H](O)C[C@H](N)[C@H]3O[C@H]3O[C@H](CO)[C@@H](O)[C@H](O)[C@H]3N)O[C@@H]2CO)[C@H](N)[C@@H](O)[C@@H]1O` (stereo not given in full), in assay [1], the glutamate uptake change came to 21.4%. Moreover, the inclusion score in assay [2] stood at 2. This compound had an aggregation suppression score in assay [3] of 0.564.

Regarding `NC[C@@H]1O[C@H](O[C@H]2[C@@H](O)[C@H](O[C@@H]3[C@@H](O)[C@H](N)C[C@H](N)[C@H]3O[C@@H]3O[C@H](CO)[C@@H](O)C[C@H]3N)O[C@@H]2CO)[C@H](N)[C@@H](O)[C@@H]1O[C@H]1O[C@H](CO)[C@@H](O)[C@H](O)[C@@H]1O`, the glutamate uptake change in assay [1] worked out at 1.1%. In assay [2], the inclusion score was 2. Further, the aggregation suppression score in assay [3] stood at 1.86.

Take `Cc1cc(Nc2ccccc2C(=O)O)ccc1Cl`: the glutamate uptake change in assay [1] is -15.3%. This compound returned an inclusion score in assay [2] of 1. In assay [3], this compound displayed an aggregation suppression score of -0.491.

Consider `CC1CC2C3CCC4=CC(=O)C=CC4(C)[C@@]3(F)C(O)CC2(C)[C@@]1(O)C(=O)CO` (stereo not given in full), for which the glutamate uptake change in assay [1] was -14.9%. Also, the inclusion score in assay [2] was determined as 2. In assay [3], the aggregation suppression score turned out to be 1.3.

Turning to `CC(=O)OCC(=O)[C@@]12OC(C)(C)O[C@@H]1C[C@H]1C3C[C@H](F)C4=CC(=O)C=CC4(C)[C@@]3(F)[C@@H](O)C[C@@]12C` (stereo not given in full), in assay [1], the glutamate uptake change was determined as 13.8%. The compound also registered an inclusion score in assay [2] of 2. This compound gave an aggregation suppression score in assay [3] of 0.953.

Take `NCC1CCC(N)C(OC2C(N)CC(N)C(OC3OC(CO)C(O)C(N)C3O)C2O)O1` (stereo not given): in assay [1], the glutamate uptake change turned out to be 14.5%. Also, the inclusion score in assay [2] worked out at 1.5. Moreover, the aggregation suppression score in assay [3] came to 1.46.

With `O=c1cc(-c2ccccc2)oc2cc(O)c(O)cc12`, in assay [1], the glutamate uptake change amounted to 11%. Moreover, in assay [2], the inclusion score was determined as 2. In assay [3], this compound came in with an aggregation suppression score of 0.852.

As to `C[C@@H]1CC2C3C[C@H](F)C4=CC(=O)C=CC4(C)C3(F)[C@@H](O)CC2(C)C1C(=O)COC(=O)C(C)(C)C` (stereo not given in full), in assay [1], the glutamate uptake change was 10.9%. The inclusion score in assay [2] is 2. The compound further registered an aggregation suppression score in assay [3] of 0.899.

Take `NCCCCC(N)C(=O)NC(Cc1c[nH]c2ccccc12)C(=O)NC(CCCCN)C(=O)O` (stereo not drawn) (H-Lys-Trp-Lys-OH; configuration not given here): the glutamate uptake change in assay [1] amounted to 46.5%. Also, the inclusion score in assay [2] stood at 2. Besides, in assay [3], the aggregation suppression score was found to be 1.18.

For `CC(=O)C1CCC2C3CC=C4CC(OS(=O)(=O)O)CC[C@]4(C)C3CC[C@]12C` (stereo not given in full), in assay [1], the glutamate uptake change turned out to be 48.1%. Moreover, the inclusion score in assay [2] turned out to be 2. The compound further showed an aggregation suppression score in assay [3] of 0.286.

Turning to `OCCS`, the glutamate uptake change in assay [1] amounted to 5.07%. Also, in assay [2], the inclusion score came to 2. For the same compound, in assay [3], the aggregation suppression score worked out at 1.5.

Turning to `NCCCCC(N)C(=O)NCC(=O)NC(Cc1cnc[nH]1)C(=O)NC(CCCCN)C(=O)O` (stereo not given) (H-KGHK-OH; configuration not given here), the glutamate uptake change in assay [1] was determined as 18.4%. For the same compound, the inclusion score in assay [2] was determined as 2. The aggregation suppression score in assay [3] came out at 1.42.

Regarding `CC12CC[C@@H]3c4ccc(O)cc4CCC3[C@@H]1CCC2=O` (stereo not given in full), in assay [1], the glutamate uptake change is -29%. The inclusion score in assay [2] stood at 2. In assay [3], the aggregation suppression score is 0.566.

On to `NCC1OC(OC2C(N)CC(N)C(OC3OC(CO)C(O)C(N)C3O)C2O)C(N)C(O)C1O` (stereo not given), for which the glutamate uptake change in assay [1] is -14.8%. The inclusion score in assay [2] turned out to be 2. The aggregation suppression score in assay [3] was found to be 1.28.

`CC1(C)O[C@@H]2C[C@H]3C4C[C@H](F)C5=CC(=O)C=CC5(C)[C@@]4(F)[C@@H](O)C[C@]3(C)[C@]2(C(=O)CO)O1` (stereo not given in full): the glutamate uptake change in assay [1] came out at 15.9%. The compound also returned an inclusion score in assay [2] of 2. Also, in assay [3], the aggregation suppression score was found to be 1.43.

For the compound `CC12CCC(CC1=O)C2(C)C` (stereo not given), in assay [1], the glutamate uptake change was 5.12%. In assay [2], this compound came in with an inclusion score of 2. In assay [3], this compound came in with an aggregation suppression score of 1.49.

Consider `COc1ccc(CCC(=O)c2c(O)cc(O[C@@H]3O[C@H](CO)C(O)[C@H](O)C3O[C@@H]3O[C@@H](C)[C@H](O)[C@@H](O)[C@H]3O)cc2O)cc1O` (stereo not given in full), for which, in assay [1], the glutamate uptake change was -15.4%. The inclusion score in assay [2] was found to be 2. The compound further came in with an aggregation suppression score in assay [3] of 1.25. For the same compound, in assay [4], the parasite load remaining is 146% (inactive) and the viability is 70.8%.
